# Experimental data reported in the supplement of paper PMC12636033.
# ± gives the standard deviation of the averaged measurements. In all, about 33,000 sequences were measured (“E-score (rank enrichment, -0.5 to 0.5)”: median about -0.0028, highest 2% from about 0.23 on). The sample as a whole holds a higher share of the highest values than the screen did.
# Test system: 2Sb-muMax20 (muMax20 with two 1,3-bis(methyl)benzene Cys staples, A13C/A17C and Q88C/A92C, C-terminal Lys)
# Assay: PBM 8-mer E-score (E-score (rank enrichment, -0.5 to 0.5)); higher = stronger preferential binding
# Procedure: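 Protein binding microarray (universal PBM chip covering all 10-mers in fixed probe flanks) with chemically synthesized human Max(13-93) bHLH-LZ analogs (not full-length Max) bearing noncanonical residues (hArg, Tha, Aib, Nle at 65) and aromatic Cys staples. Read-out per 8-mer (and its reverse complement): E-score (rank-based enrichment, -0.5 to 0.5) and Z-score of median probe intensity.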
row,Sequence,PBM 8-mer E-score
1,TTATGAAA,-0.0227 ± 0.036
2,CCCCCCAC,-0.238 ± 0.085
3,AATCATGA,0.136 ± 0.035
4,GCATAGTA,0.234 ± 0.05
5,CATGTACA,0.125 ± 0.1
6,AAAAGTAC,0.239 ± 0.074
7,AATTAGCC,-0.107 ± 0.095
8,ACCCGCCT,0.0215 ± 0.042
9,ACCTATAC,0.0485 ± 0.061
10,ATAAGAAA,0.144 ± 0.013
11,CATGGCAA,-0.0308 ± 0.0076
12,AAAGCGCA,0.0962 ± 0.09
13,AAAGTGCA,0.0798 ± 0.0049
14,CATCCCGG,-0.179 ± 0.11
15,ACTTTATC,0.00955 ± 0.014
16,CATGTACG,0.311 ± 0.024
17,GACATACA,0.235 ± 0.0046
18,TACATCGA,0.106 ± 0.022
19,AATCCCAA,0.158 ± 0.025
20,ATGAAATG,0.277 ± 0.066
21,CTATATAA,0.0927 ± 0.03
22,GCTTCTCC,0.0389 ± 0.0059

row,Sequence,PBM 8-mer E-score
1,TCGCGTCA,-0.0876 ± 0.026
2,AAGAATCG,0.202 ± 0.011
3,GATTGCGA,-0.103 ± 0.03
4,ATTGTACA,0.241 ± 0.042
5,CACACGTA,0.127 ± 0.0021
6,ATTAAGTA,0.236 ± 0.026
7,AAAGTTTA,0.249 ± 0.022
8,CGGTATAA,0.127 ± 0.043
9,CACGAATC,-0.015 ± 0.029
10,TAATAACA,0.0232 ± 0.011
11,AATGACCC,0.231 ± 0.0025
12,TATAGGGA,-0.0259 ± 0.048
13,ATGGTAAC,0.184 ± 0.066
14,GGACGTGA,-0.108 ± 0.045
15,GCTGTATA,0.218 ± 0.05
16,CATATCCG,0.0256 ± 0.071
17,TACTAATA,0.112 ± 0.037
18,ACACAGAG,-0.0541 ± 0.0044
19,AATAGCAG,-0.0835 ± 0.028
20,AAAACGTT,0.189 ± 0.024
21,CGTATACA,0.0906 ± 0.018
22,CTGCAATA,0.0131 ± 0.065

row,Sequence,PBM 8-mer E-score
1,CGAGTCAG,-0.177 ± 0.05
2,GGGGATAA,0.234 ± 0.063
3,ATTTTACG,0.126 ± 0.054
4,ATGTGTAC,0.107 ± 0.014
5,ATTACAGG,0.286 ± 0.0044
6,CATGGGGA,0.172 ± 0.05
7,ACTATAGC,-0.0113 ± 0.072
8,CCCGAGAG,-0.255 ± 0.041
9,CCCCGTAA,0.276 ± 0.014
10,ACATGTTA,0.2525 ± 0.0013
11,GAGCCCAA,0.238 ± 0.016
12,TGAATTAA,0.255 ± 0.0052
13,GCGGAAGA,-0.0695 ± 0.055
14,CGTTCTAC,0.0207 ± 0.027
15,CACCATTA,-0.044 ± 0.042
16,ATTAATAA,0.177 ± 0.038
17,TCCTGGAA,-0.283 ± 0.06
18,ACCACGCA,-0.0882 ± 0.019
19,ATGGGGGA,0.071 ± 0.032
20,CCCGCCCA,0.4 ± 0.012
21,ACATGCAC,0.0993 ± 0.062
22,GTGCATTA,0.0825 ± 0.077

row,Sequence,PBM 8-mer E-score
1,AGTCTACA,-0.0861 ± 0.047
2,AGGGGCAA,0.159 ± 0.017
3,CTCGTGCA,0.0182 ± 0.011
4,ATGTAGTA,0.268 ± 0.012
5,ACTTTGCG,0.0825 ± 0.063
6,AAAATATG,0.143 ± 0.05
7,GATACAAA,0.0261 ± 0.058
8,ACATATAG,0.131 ± 0.031
9,AGTGCATC,-0.00688 ± 0.015
10,ACTCCCAA,0.141 ± 0.025
11,ATACAACA,0.239 ± 0.053
12,ACCCCAAG,0.271 ± 0.016
13,GATTGTAC,0.051 ± 0.031
14,GCATGTTA,0.165 ± 0.072
15,CCCCGCCG,0.161 ± 0.13
16,GGATGGCC,-0.241 ± 0.023
17,CGTCCCTC,-0.107 ± 0.023
18,AAATATGT,0.148 ± 0.031
19,GCATTTTA,0.151 ± 0.0045
20,CGAGGCCC,-0.00116 ± 0.04
